# Measured values taken from the supplement of paper PMC7530171.
# ± gives the standard deviation.
# System: THP-1
# Assay: THP-1 cell loss relative to DMSO control; higher = more host cell loss (toxicity); extreme values may be limits of the assay
# Details: 10 µM; 4 days; infection: M. tuberculosis H37Rv
# Procedure: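 OICR kinase inhibitor library screened in duplicate at 10 uM against M. tuberculosis-infected THP-1 macrophages, 4 days at 37 C. THP-1 cell loss (cytotoxicity or loss of adherence) was quantified from Hoechst-stained nuclei counts by high-content imaging and normalised to the 1% DMSO control; 100 = complete loss of host cells.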
row,Structure (SMILES),THP-1 cell loss
1,COC(=O)[C@@]1(O)C[C@H]2O[C@]1(C)n1c3ccccc3c3c4c(c5c6ccccc6n2c5c31)C(=O)NC4,100%
2,COc1ccc2c(c1)/C(=C/c1cnc[nH]1)C(=O)N2,53.2 ± 9.3%
3,Cc1n[nH]c2ccc(-c3cncc(OC[C@@H](N)Cc4c[nH]c5ccccc45)c3)cc12,100%
4,NC(=S)N/N=C/c1coc2ccccc2c1=O.[Cl][Cu][Cl],16.3 ± 5.1%
5,C[C@]12O[C@H](C[C@]1(O)CO)n1c3ccccc3c3c4c(c5c6ccccc6n2c5c31)CNC4=O [Lestaurtinib],100%
6,O=C1Nc2ccc3ncsc3c2/C1=C/c1cnc[nH]1 [Imidazolo-oxindole PKR inhibitor C16],100%
7,C/C(O)=C(\C#N)C(=O)Nc1cc(Br)ccc1Br,4 ± 5.7%
8,O=C1NC(=O)c2c1c1c3ccccc3[nH]c1c1[nH]c3ccccc3c21 [Arcyriaflavin A],75.7 ± 34%
9,COc1ccc2c(c[n+](C)c3c4cc5c(cc4ccc23)OCO5)c1OC [Chelerythrine chloride],100%
10,CCn1cnc2c(Nc3cccc(Cl)c3)nc(N[C@@H]3CCCC[C@@H]3N)nc21,100%
11,O=C1NC(=O)c2c1c1c3ccccc3n3c1c1c2c2ccccc2n1[C@H]1CC[C@@H]3O1,100%
12,O=c1[nH]c2ccc(Cl)cc2c(N[C@@H]2CN3CCC2CC3)c1-c1nc2ccccc2[nH]1,100%
13,Cn1cc(C2=C(c3cn(C4CCN(Cc5ccccn5)CC4)c4ccccc34)C(=O)NC2=O)c2ccccc21 [Enzastaurin],52.5 ± 67%
14,Cc1ccccc1-n1c(Cn2cnc3c(N)ncnc32)nc2cccc(C)c2c1=O,5.83 ± 8.2%
15,COC[C@H]1OC(=O)c2coc3c2[C@@]1(C)C1=C(C3=O)[C@@H]2CCC(=O)[C@@]2(C)C[C@H]1OC(C)=O [Wortmannin],45.8 ± 7.5%
16,CN[C@@H]1C[C@H]2O[C@@](C)([C@@H]1OC)n1c3ccccc3c3c4c(c5c6ccccc6n2c5c31)C(=O)NC4 [Staurosporine],100%
17,CC(=O)c1c(O)c(C)c(O)c(Cc2c(O)c3c(c(C(=O)/C=C/c4ccccc4)c2O)OC(C)(C)C=C3)c1O [Rottlerin],71.2 ± 41%
18,N#C/C(=C\c1ccc(O)c(O)c1)C(N)=S,11.5 ± 1.3%
